Measurements from PubChem BioAssay.
Active and inactive are the calls of the source.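 Rule for the calls: active = thallium flux through the channel raised or lowered by more than 3 SD from vehicle-only wells, actives on both sides; inactive = the rest.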

Assays:
Test in all cases: BK channel mutant inhibitors and activators – cell-based, U2OS BacMam, thallium flux, beta subunits, selectivity assay, profiling panel (AID 1259406);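 note: initial slope of Thallos dye fluorescence rise after thallium is added; log ratio against the mean of 0.3% DMSO vehicle wells on the same plate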
[1] = test system: F380Y/beta2Delta; details: U2OS BacMam BK variants, at 30 µM
[2] = test system: F380Y/beta4; details: U2OS BacMam BK variants, at 30 µM
[3] = target: Calcium-activated potassium channel subunit alpha-1 (Homo sapiens) + Leucine-rich repeat-containing protein 26 (Homo sapiens) (UniProt Q12791+Q2I0M4); details: U2OS BacMam BK variants, F380Y/Slo1WT/gamma1, at 30 µM
[4] = test system: R275C; details: U2OS BacMam BK variants, at 30 µM
[5] = test system: R275C/beta1; details: U2OS BacMam BK variants, at 30 µM
[6] = test system: R275C/beta2Delta; details: U2OS BacMam BK variants, at 30 µM
[7] = test system: R275C/beta4; details: U2OS BacMam BK variants, at 30 µM
[8] = test system: R275C/Slo1WT/beta2; details: U2OS BacMam BK variants, at 30 µM

Measured: log fold change Tl+ flux

Sequence of Calcium-activated potassium channel subunit alpha-1 (Homo sapiens) + Leucine-rich repeat-containing protein 26 (Homo sapiens) (Q2I0M4 whole entry, looked up, one chain of several): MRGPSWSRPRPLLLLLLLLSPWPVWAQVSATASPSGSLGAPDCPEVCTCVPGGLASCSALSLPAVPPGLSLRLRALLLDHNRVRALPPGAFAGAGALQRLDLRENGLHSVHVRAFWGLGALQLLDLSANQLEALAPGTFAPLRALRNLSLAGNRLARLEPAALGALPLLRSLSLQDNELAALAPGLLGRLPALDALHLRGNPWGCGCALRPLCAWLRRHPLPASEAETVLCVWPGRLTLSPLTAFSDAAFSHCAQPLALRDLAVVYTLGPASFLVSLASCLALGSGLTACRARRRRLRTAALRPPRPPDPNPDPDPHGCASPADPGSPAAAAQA

C[C@@H]1CN(CCCn2c3ccccc3c3ccccc32)C[C@H](C)N1
active: [1] 0.138 | [2] 0.64 | [4] 0.377 | [5] 0.219 | [6] 0.146 | [7] 0.312
inactive: [3] 0.0245 | [8] 0.00517

CCOC(=O)O[C@]1(C(=O)OCCl)CC[C@H]2[C@@H]3CCC4=CC(=O)C=C[C@]4(C)[C@H]3[C@@H](O)C[C@@]21C
inactive: [1] -0.0465 | [2] 0.0515 | [3] 0.0345 | [4] -0.0297 | [5] 0.0209 | [6] 0.00232 | [7] 0.00823 | [8] 0.00305

COc1ccc2nc(S(=O)Cc3ncc(C)c(OC)c3C)[nH]c2c1 (centres undefined)
inactive: [1] 0.0168 | [2] 0.00709 | [3] 0.0324 | [4] 0.00389 | [5] 0.0492 | [6] 0.00389 | [7] 0.0199 | [8] 0.0436

NS(=O)(=O)Cc1noc2ccccc12
inactive: [1] -0.0343 | [2] -0.0562 | [3] 0.00637 | [4] -0.021 | [5] 0.0189 | [6] -0.0477 | [7] 0.00838 | [8] -0.0027

CC(=O)Oc1ccccc1C(=O)Nc1ncc([N+](=O)[O-])s1
active: [3] 0.139 | [6] 0.237
inactive: [1] -0.0604 | [2] -0.0482 | [4] -0.00393 | [5] 0.0452 | [7] 0.0513 | [8] 0.00625

CC(C)NCC(O)COc1ccc(CCOCC2CC2)cc1 (centres undefined)
inactive: [1] 0.0281 | [2] 0.0205 | [3] -0.00804 | [4] 0.0179 | [5] 0.00923 | [6] -0.0652 | [7] -0.0167 | [8] -0.00955

O=C(c1ccc(F)cc1)C1CCN(CCn2c(=S)[nH]c3ccccc3c2=O)CC1
inactive: [1] -0.00369 | [2] 0.0138 | [3] -0.000443 | [4] 0.0338 | [5] -0.0174 | [6] -0.00339 | [7] -0.00101
active: [8] 0.0813

COc1cc2nc(N3CCN(C(=O)C4CCCO4)CC3)nc(N)c2cc1OC (centres undefined)
inactive: [1] -0.00319 | [2] 0.00186 | [3] -0.0172 | [4] 0.0113 | [5] -0.0224 | [6] -0.0771 | [7] -0.0968 | [8] -0.0619
